Data as given in PubChem BioAssay.

Tests used:
[1] = test system: Botulinum neurotoxin type F light chain protease (Clostridium botulinum); assay: Clostridium botulinum type F light chain protease inhibitors, microsphere substrate cleavage, validation (AID 588459); conditions: multiplex microsphere protease substrate cleavage assay, flow cytometry; at 10 µM; hits give high values
[2] = molecular target: Botulinum neurotoxin type A (Clostridium botulinum) (UniProt P0DPI0); assay: BoNT/A light chain protease inhibitors, biochemical, multiplex microsphere flow cytometry, validation set (AID 588460); conditions: at 10 µM, hits give high values
Sequence of Botulinum neurotoxin type A (Clostridium botulinum) (P0DPI0 whole entry, looked up): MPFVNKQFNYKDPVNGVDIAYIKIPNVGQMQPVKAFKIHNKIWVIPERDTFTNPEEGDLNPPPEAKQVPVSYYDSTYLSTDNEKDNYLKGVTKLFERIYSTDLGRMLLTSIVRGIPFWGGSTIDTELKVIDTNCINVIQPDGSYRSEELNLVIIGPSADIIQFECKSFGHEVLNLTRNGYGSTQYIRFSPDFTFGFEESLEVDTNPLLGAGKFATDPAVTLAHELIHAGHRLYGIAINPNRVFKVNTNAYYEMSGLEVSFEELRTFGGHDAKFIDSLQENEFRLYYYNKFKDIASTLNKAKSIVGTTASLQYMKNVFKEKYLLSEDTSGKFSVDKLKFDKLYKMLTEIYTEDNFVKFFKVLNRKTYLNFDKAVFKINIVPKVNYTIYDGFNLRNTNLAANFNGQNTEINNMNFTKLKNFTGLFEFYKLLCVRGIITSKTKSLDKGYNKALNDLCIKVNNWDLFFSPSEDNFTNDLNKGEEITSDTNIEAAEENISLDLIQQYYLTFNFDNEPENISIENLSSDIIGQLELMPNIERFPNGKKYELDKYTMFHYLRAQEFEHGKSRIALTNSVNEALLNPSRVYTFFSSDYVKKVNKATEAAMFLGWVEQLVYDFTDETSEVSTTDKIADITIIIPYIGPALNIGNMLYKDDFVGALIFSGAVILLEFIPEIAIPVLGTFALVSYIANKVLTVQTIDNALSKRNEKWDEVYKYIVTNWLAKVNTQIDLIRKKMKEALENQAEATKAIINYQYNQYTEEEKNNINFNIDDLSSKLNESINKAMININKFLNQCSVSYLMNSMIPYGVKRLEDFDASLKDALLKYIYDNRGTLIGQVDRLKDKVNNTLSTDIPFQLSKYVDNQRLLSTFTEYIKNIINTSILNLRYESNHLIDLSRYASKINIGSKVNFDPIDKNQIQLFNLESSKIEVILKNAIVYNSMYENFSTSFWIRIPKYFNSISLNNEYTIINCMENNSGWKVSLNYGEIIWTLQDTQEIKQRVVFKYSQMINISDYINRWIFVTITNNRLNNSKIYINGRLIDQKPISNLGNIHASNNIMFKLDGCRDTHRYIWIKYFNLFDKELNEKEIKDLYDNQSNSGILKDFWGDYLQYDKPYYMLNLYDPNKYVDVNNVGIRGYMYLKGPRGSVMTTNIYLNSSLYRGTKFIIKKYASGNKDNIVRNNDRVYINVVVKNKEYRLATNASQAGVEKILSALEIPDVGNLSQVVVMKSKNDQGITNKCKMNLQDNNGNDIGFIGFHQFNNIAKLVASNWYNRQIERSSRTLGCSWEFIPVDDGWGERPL

[3] = molecular target: Lethal factor (Bacillus anthracis) (UniProt P15917); assay: Bacillus anthracis lethal factor inhibition, microsphere flow cytometry protease assay, validation at 10 µM (AID 588461); conditions: multiplex microsphere protease cleavage assay, hits give high values
Sequence of Lethal factor (Bacillus anthracis) (P15917 whole entry, looked up): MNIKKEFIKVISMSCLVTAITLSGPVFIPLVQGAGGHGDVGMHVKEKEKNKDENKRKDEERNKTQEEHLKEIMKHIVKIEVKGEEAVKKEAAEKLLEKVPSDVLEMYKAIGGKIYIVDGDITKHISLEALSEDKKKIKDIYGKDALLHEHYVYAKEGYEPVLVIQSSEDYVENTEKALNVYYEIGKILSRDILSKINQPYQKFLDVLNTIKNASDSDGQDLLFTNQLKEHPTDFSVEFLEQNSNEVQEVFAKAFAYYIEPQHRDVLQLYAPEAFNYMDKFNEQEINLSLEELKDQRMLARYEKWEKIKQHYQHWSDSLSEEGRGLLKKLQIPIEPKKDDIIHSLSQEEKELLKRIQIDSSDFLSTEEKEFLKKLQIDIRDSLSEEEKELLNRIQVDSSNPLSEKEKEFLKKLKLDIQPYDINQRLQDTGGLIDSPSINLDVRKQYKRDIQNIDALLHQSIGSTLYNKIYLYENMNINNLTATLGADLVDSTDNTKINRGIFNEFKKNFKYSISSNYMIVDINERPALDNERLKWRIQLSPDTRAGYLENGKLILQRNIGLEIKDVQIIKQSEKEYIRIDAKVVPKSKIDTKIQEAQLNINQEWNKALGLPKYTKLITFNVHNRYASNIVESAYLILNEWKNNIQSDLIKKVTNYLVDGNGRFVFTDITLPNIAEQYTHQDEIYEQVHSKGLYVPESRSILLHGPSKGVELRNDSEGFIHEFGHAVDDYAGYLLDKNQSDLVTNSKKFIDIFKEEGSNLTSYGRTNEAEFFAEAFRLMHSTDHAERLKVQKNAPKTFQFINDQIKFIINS

Measured: inhibition

CC(=O)[C@H]1[C@H](C#N)C[C@H]2[C@@H]3CC=C4C[C@@H](O)CC[C@]4(C)[C@H]3CC[C@@]21C
inactive: [1] 4.5% | [2] 1.4% | [3] 4.8%

Cc1ccc(C(=O)NC(=S)NCCCN2CCOCC2)cc1
inactive: [1] 3.6% | [2] -1.4% | [3] 6.1%

CCCCCC(O)c1cccc(OCc2ccc3ccccc3n2)c1 (centres undefined)
inactive: [1] 0.9% | [2] 0.6% | [3] -0.8%

O=C(NCC1CCCCN1)c1cc(OCC(F)(F)F)ccc1OCC(F)(F)F (centres undefined)
inactive: [1] -0.8% | [2] -0.3% | [3] -2%

Cc1ccc2nc(NC3=NC(CC(=O)O)C(=O)N3)nc(C)c2c1 (centres undefined)
inactive: [1] -1.7% | [2] -1% | [3] -4.8%

Cc1ccc(-n2ncc3c(Nc4cccc(C(=O)O)c4)ncnc32)cc1
inactive: [1] 0.7% | [2] -1.1% | [3] 1.7%

C=C(C)C(=O)Nc1ccc(NC(C)C)cc1
inactive: [1] 0.4% | [2] -0.8% | [3] 5.7%

O=C(Oc1ccc2c3c(c(=O)oc2c1)CCCC3)c1ccco1
inactive: [1] -0.9% | [2] -1.1% | [3] -3.9%

CC(=O)OCC(=O)[C@H]1CC[C@H]2[C@@H]3CCC4=CC(=O)CC[C@]4(C)[C@H]3CC[C@]12C
inactive: [1] -5.8% | [2] -1.1% | [3] -5.7%

Nc1nc(Cl)nc2c1ncn2[C@@H]1O[C@H](CO)[C@@H](O)[C@H]1O
inactive: [1] 3.3% | [2] 0.5% | [3] -6.9%

COc1cc2[nH]c3c(=O)n(CCN4CCOCC4)cnc3c2cc1OC
inactive: [1] 0.3% | [2] 0.1% | [3] 1%

Clc1ccc2c(c1)CCc1cccnc1C2=C1CCNCC1
inactive: [1] -4.1% | [2] -0.7% | [3] 5.5%

COc1ccc(-c2coc3cc(OC(=O)N4CCOCC4)ccc3c2=O)cc1
inactive: [1] 4.3% | [2] -1.4% | [3] -0.4%

Cc1cc(O)c(C(=O)Cc2csc(C)n2)c(O)c1
inactive: [1] -5.7% | [2] -2.4% | [3] 0.7%

Cc1c(OCC(=O)NC(Cc2c[nH]c3ccc(O)cc23)C(=O)O)ccc2c3c(c(=O)oc12)CCC3 (centres undefined)
inactive: [1] 3.2% | [2] -1.1% | [3] 3.7%

COc1ccccc1CCn1cnc2c3cc(C)ccc3n(C)c2c1=O
inactive: [1] -0.5% | [2] -1% | [3] -9.2%

COc1cc(OC)c2c(C)c(Cl)c(=O)oc2c1
inactive: [1] 1.9% | [2] -0.8% | [3] -3.3%

O=C(CCCCCCCC(=O)c1ccccc1)c1ccccc1
inactive: [1] -2% | [2] -2.3% | [3] -9.8%

Cn1c(Oc2ccc3c(c2)OCO3)nc2c1c(=O)n(Cc1ccccc1)c(=O)n2C
inactive: [1] 1.4% | [2] -0.3% | [3] -0.5%

O=C(c1ccc(Cl)cc1)C1CCCN(C(=O)/C=C/c2ccccn2)C1 (centres undefined)
inactive: [1] 2.6% | [2] -0.7% | [3] 6%

CC(=O)OCC(=O)[C@H]1CC[C@H]2[C@@H]3CC=C4C[C@@H](O)CC[C@]4(C)[C@H]3CC[C@]12C
inactive: [1] -1.9% | [2] -1.3% | [3] -7.4%

CCCCNc1cc(C(=O)O)cc(S(N)(=O)=O)c1Oc1ccccc1
inactive: [1] 2.6% | [2] 1.7% | [3] -3.2%

CC(=O)SC1CC2=CC(=O)CCC2(C)C2CCC3(C)C(CCC34CCC(=O)O4)C12 (centres undefined)
inactive: [1] 0% | [2] 0.1% | [3] -5.9%

C=CCn1c(SCC(=O)NC2CCCCC2)nc2ccccc2c1=O
inactive: [1] -0.1% | [2] -1.1% | [3] -3.5%

CC(C)NNC(=O)c1ccncc1
inactive: [1] 1.2% | [2] 1.3% | [3] -7.1%

CC(=O)c1cc2c(cc1NC(=O)c1ccco1)OCCO2
inactive: [1] -1.7% | [2] -1.3% | [3] -1.9%

CN(C)C(=O)Oc1ccc[n+](C)c1
inactive: [1] -1.5% | [2] -0.6% | [3] -0.5%

COc1cc2c(cc1OC)/C(=C/c1ccc(Cl)cc1)C(=O)OC2
inactive: [1] -0.2% | [2] 0.8% | [3] -1.5%
